GLD-1 TGE inh = GLD-1-TGE RNA interaction inhibition (C. elegans); Q17339; purified GLD-1 + fluorescein TGE RNA, fluorescence polarization; inhibition, % at 5.96 µM; actives 0.44% (n = 320,000);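 active means percent inhibition above a per-plate cutoff, the plate mean of test compounds plus 3 SD, cut at about 30% in these data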;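 further: 0% = DMSO wells with GLD-1 and probe and 100% = wells lacking GLD-1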
eLon inh = E. coli protease La inhibition; P0A9M0; inhibition, % at 7.94 µM; purified E. coli Lon protease, fluorescence polarization; AID 602123; actives 0.42% (n = 360,000); in the data active means inhibition above about 13%, passing the limit was not always enough;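 further: 0% = enzyme with probe and DMSO and 100% = no enzyme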
cardiac RTF act = increases calcium sensitivity of human cardiac regulated thin filaments. activation, % at 7.2 µM. actives 0.24% (n = 340,000). AID 493008. IANBD-labeled TnC RTF fluorescence at EC20 calcium; 0% EC20 calcium, 100% full calcium. P19429+P45379;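 active means activation above the mean over all tested compounds plus 3 SD, cut at about 30% in these data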;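 further: rise in fluorescence read as greater calcium sensitivity of cardiac thin filaments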
Cardiac RTF inh = cardiac RTF calcium desensitization; P19429+P45379; IANBD-labeled cardiac RTF, Ca2+ fluorescence; inhibition, % at 7.15 µM; actives 0.12% (n = 340,000);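 active means inhibition above the mean inhibition of all tested compounds plus 3 SD, cut at about 17% in these data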;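 further: assay run at fixed EC70 calcium of 1.6 mM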
BCLXL inh = inhibitors of human Bcl-xL. GST-Bcl-xL / FITC-Bim BH3 peptide fluorescence polarization. inhibition, % at 10.9 µM. actives 0.7% (n = 320,000). AID 2129;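 active means inhibition above the mean of all tested compounds plus 3 SD, cutoff set per campaign, cut at about 30% in these data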;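 further: 0% = DMSO wells and 100% = unlabeled Bim-BH3 peptide competitor; inhibitors lower millipolarization by displacing the labeled peptide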
Starred values were filed as active, the others as inactive; i = inactive; . = not tested or not shown; + = active, no number. An excerpt weighted towards active compounds, which were near 1.2% of everything screened.

SMILES | GLD-1 TGE inh | eLon inh | cardiac RTF act | Cardiac RTF inh | BCLXL inh
O=C(Nc1nc2cc3c(cc2s1)OCCO3)c1cccc(N2C(=O)CCC2=O)c1 | 2 | -4 | 4 | -5 | 10
CS(=O)(=O)NN1C(=O)c2ccccc2NC1c1cccc(O)c1 (stereo not given) | 7 | 14 | 12 | -9 | 2
O=S(=O)(c1ccccc1)N1CCCN(S(=O)(=O)c2ccccc2)CC1 | 3 | -11 | 2 | -7 | 5
CCOC(=O)C1=C(O)/C(=C/c2ccc(-c3ccccc3C(=O)O)o2)SC1=Nc1ccc(OC)cc1 | . | -17 | -4 | -1 | .
CCCCC(=O)NCc1ccc2c(c1)cc(C)n2C | 14 | 11 | -3 | -6 | 12
O=c1[nH]c(Nc2ccccc2)cc2cc(Br)ccc12 | 3 | -24 | 3 | -5 | 12
N#Cc1c(OCC(=O)c2ccccc2)nc2c(c1-c1ccco1)CCc1ccccc1-2 | 13 | -4 | 4 | -5 | 34*
COc1ccc(C(=O)c2sc(Nc3ccccc3)c(C(=O)Nc3ccc(OC)c(OC)c3)c2N)cc1 | 3 | -1 | -4 | -15 | 63*
CCN1CCc2c(sc(NC(=O)Nc3ccc(Cl)c(Cl)c3)c2C(N)=O)C1 | -34 | -269 | 152* | i | 40*
COc1ccc(NS(=O)(=O)c2cccs2)cn1 | 3 | 8 | 1 | 10 | 10
Cc1sc(NC(=O)c2ccco2)c(CN2CCC(C)CC2)c1C | 17 | 6 | -2 | 8 | 21
COC(=O)C1=COC(C)C2CN3CCc4c([nH]c5cc(OC)c(OC)cc45)C3CC12 (stereo not given) | 53* | 37 | 30* | -22 | 92*
COC(=O)CN1C(=O)S/C(=C/c2ccc(N3CCCCC3)o2)C1=O | -135 | -442 | 322* | -291 | -124
N#C/C(=C\c1ccc[nH]1)C(=O)Nc1ccccc1F | . | 7 | -1 | 2 | .
CCOC(=O)CN1C(=O)S/C(=C/c2ccc(N3CCCCC3)o2)C1=O | -156 | -169 | 70* | -48 | -125
COc1ccc(/C=C2\Oc3cc(OCC(=O)N4CCC[C@H]4C(=O)O)ccc3C2=O)c(OC)c1 | -32 | -74 | 30* | -44 | -21
CCn1c(O)c(/C=N/N=C/c2ccccc2)c2ccc(C3=NNC(=O)CC3)cc21 | -30 | -79 | 36* | -122 | 49*
O=C1CC(c2ccccc2)CC(O)=C1C=NCCN1CCN(C(=S)Nc2cccc(Cl)c2)CC1 (stereo not given) | -2 | -4 | 5 | -9 | 9
COc1cccc(CC(=O)NC2CCCN(Cc3ccccc3F)C2)c1 (stereo not given) | 2 | -3 | 1 | -15 | 3
CCOC(=O)c1[nH]c(C)c(C(=O)OC)c1C | 14 | 12 | -3 | 3 | 17
COc1cc(-n2cnnn2)ccc1S(=O)(=O)N1CCOCC1 | -1 | 8 | -1 | -3 | 32*
Cc1ccc(CNC(=O)CSc2nc3ccccc3c(=O)n2CC2CCCO2)cc1 (stereo not given) | 1 | 8 | 1 | -1 | .
Fc1ccc(NCc2cccnc2)cc1F | 24 | 11 | 5 | -6 | 64*
c1ccc2c(c1)nc(N1CCOCC1)c1nnnn12 | 17 | -22 | 3 | -14 | 43*
O=C(Nc1ccc(Cl)cn1)c1ccc([N+](=O)[O-])o1 | . | 8 | -3 | -3 | .
SMILES | GLD-1 TGE inh | eLon inh | cardiac RTF act | Cardiac RTF inh | BCLXL inh
Cc1cccc(-n2c(C)cc(C=C3C(=O)c4ccccc4C3=O)c2C)c1 | -16 | -11 | 62* | -7 | -15
O=C(NC1CCCCC1)c1cccc2c1C(=O)c1ccc(N3CCC(Cc4ccccc4)CC3)cc1S2(=O)=O | 62* | -379 | 90* | -155 | .
CSC1=NSC2=NC(=O)/C(=C/c3coc4ccc(O)cc4c3=O)C(=N)N12 | -50 | -384 | 177* | -223 | 52*
CCOC(=O)C1=CCN(S(=O)(=O)c2ccccc2C(=O)OC)C1c1ccc(Cl)cc1 (stereo not given) | . | 8 | . | . | .
CN1C[C@@H]2C(c3ccccc3)C3(c4ccc(C#N)cc4)CC2(C3)[C@H]1c1ccccc1 (stereo not given in full) | 3 | 4 | 0 | 0 | -1
COc1ccc(CCNc2nc3ccccc3n3nnnc23)cc1OC | 16 | -30 | 7 | -15 | 54*
Cc1c(Cl)cccc1NC(=S)Nn1cnnc1 | 1 | 4 | 6 | 1 | 10
